Out of some 53,000 sequences screened, about 3,700 (7%) were called active. This excerpt belongs to a sample that is enriched for actives. Values without a mark were called inactive.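 How the source made its calls: active means gene knockdowns whose robust z-score for IL-1 alpha signal is at least 2 or at most -2, so actives lie on both sides; inactive means the rest.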

The nature of the test: Components of the Cytosolic LPS Sensing Pathway: Gene Identification via Genome-wide siRNA Screen.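 Further: robust z of the log signal after scaling to non-targeting control siRNA wells of the plate.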 The following applies: RAW264.7 macrophages, IL-1a HTRF, actives lie on both sides, screened at 100 nM (by protocol), cells primed 5 h with Pam3CSK4 first. An outline of the steps: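 Knockdown: 100 nM siRNA, 48h, RAW264.7. Stimulation: Pam3CSK4 5 h, then LipidA via TransIT-TKO 24 h. Output: supernatant IL-1a HTRF, negative-control-normalized, log robust z-score; viability by CellTiter-Glo.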
As for GGCAAUGAGAAAGUUACUCTT against Olfr1102, the z-score is 1.65. On to GGAGGAAAGUAUGAAGAAATT against Cyp2j9, for which the z-score was -0.337. The value for CCUGAAAGUCGUUUAUCGCTT against Il7r was 2.74 (active); that for GGAAUAUUACCAGUCGGAATT against Marveld3 was 0.469.

Regarding CCGAAGGAUUGAAGAGCCUTT against Trnt1, the z-score was 0.746. The value for GGUGGAGAUCAAACCAGAGTT against Rps15 was 1.4; that for GGAGAUGUACCACAAUGCCTT against Prss29 was -0.128. Turning to GGUUUCCAGUAAGAUCUUATT against Mdn1, the z-score is 2.21 (active). The value for GAGGGCCAUCUCUGACAUGTT against Avp was 0.369; that for CCUCAAUUUCGAAGACCCUTT against Asb6 was 1.84.

For the sequence GCUUCGACAAAAGAAGAUGTT against Ccdc174, the z-score was -0.373. For GCACUGCCAGAGGUUCUGUTT against U90926, the z-score is -0.107. The value for GGCCGAAUCACAGAAACUCTT against Mrps18a was 1.87; that for CCAAGUUCAUUCUUUUUGCTT against Cobll1 was 1.2. The value for GGCUCAUCGAGAUUAACCCTT against Carns1 was 0.195; that for GGACUGACUCUUUUUUAACTT against Uba3 was -0.697; that for GGCCAGAUGACCUUGUCAUTT against Sult1e1 was -1.23. The value for GGUAAAGAAAUCCUUCAAATT against Syt6 was 2.1 (active); that for GGCUACUCGGCCCUCUGUUTT against 4930404N11Rik was -1.67.

For the sequence GGUUAUAAACCAGAAGAGUTT against Mill2, the z-score was 0.807. For GGAAUUCCCAAAACUACUGTT against Tbck, the z-score is -1.28. Take GGCUUCUGAUCUUACCUGGTT against Smim12: the z-score was 0.683.

For GGAGAUCUUAGAGAAAUUATT against Pak1, the z-score is -0.956. The value for GCUAAUCCCAUCUCGUCCUTT against 3110009E18Rik was 1.15; that for CGCAGAGAAGGUCAUUAAATT against Il1f5 was 0.519. The value for GGGCCAUGAUAGGACACACTT against Nme4 was 2.97 (active). The value for GGAGCAUUCUCCAUCUAGCTT against Dennd2d was -1.41.

Regarding GGCAAUUACCCACCCUGUUTT against Mfsd6, the z-score was -2.57 (active). The value for GGAUUUUUACAGAGACAUGTT against Actr6 was -0.821. The value for GGUACUAAAGAAAUAUCCCTT against Sirt7 was 0.736.

GGCCUUCGUCAUCUUCAAGTT against Snrpa: the z-score was 1.05. The value for GCAGCUUAAGUUGCCCAAGTT against Aatk was -0.27.

For GGGACACCAAGUUUUCCAUTT against Paqr7, the z-score is 1.63. On to GGGUUUUUGUCAAAUCUGUTT against Ttc5, for which the z-score is -2.24 (active).

GGGACGUGUUAAAAAGGGCTT against Cldn5: the z-score was 0.0829. The value for GGAAUGAUGAAGAGUGUCCTT against Btla was -0.0564.

On to GGAACACUGGAAGAAAGAUTT against Arhgap35, for which the z-score was -1.21. The value for CCUAAGAACCCUGAUCCUATT against A030005L19Rik was 1.08; that for GGAAGAAGAAGAUAAAGCGTT against Grk6 was 0.184; that for GGCACAAGAAAUUUGAUGATT against Gpc6 was -1.91. The value for GCAGGUGAAAGUGCAGAUCTT against Timm13 was 3.35 (active); that for GGCCCACAAGGCUGUUUUGTT against Zfp131 was 0.459; that for CCAAUCCUCAACCUUGAAUTT against Ddx19a was 0.0508.

In the case of CCUUGACCCAGAUUGAGAATT against Xkr6, the z-score is 0.363. Regarding GGAUGAUAAAGACAAAGUATT against Ppm1g, the z-score was -0.921.

For GGGAAUAAAAAGGAUCACUTT against Rab39, the z-score was 1.27. The value for CGGUCAUUAAUGAAGCCUGTT against Pamr1 was 2.65 (active); that for CGCGUAGAUAAGAAGUAUUTT against Anks1 was 0.181.

“GCCAGAAGUGAAAAUCGAATT against Fkbp14”: the z-score is 0.509. The value for GAUAACAAGCAUCUCAUGUTT against Krtap6-5 was -0.411; that for CCCACUCCGAUAUACUGCUTT against Olfr447 was 2.2 (active); that for GGAACCAAGCCAUGAUUUUTT against Mrgprb2 was 0.646.

In the case of GCAGGAUGCAGCGAUAGUUTT against Slc2a6, the z-score was -0.952. The value for GCUUGUUAAAAUUGGAAAGTT against Kif11 was -1.47.

Turning to GCAAUAGAAUCACAUAGGATT against Glyctk, the z-score is 1.35. The value for GAAGAUUAUCCAUUGCCCGTT against Lce1h was 0.689; that for GCAAUGGUUCAGUAUGUACTT against Tpgs2 was -2.01 (active). The value for GGCUGUCCAGACUAGUUCUTT against Lsm14b was -0.317; that for GGAAGAUUUGUUCUAUACUTT against Epgn was 0.593; that for GGGUAUGAUGUGAUUGCUCTT against Eif4a2 was 0.0435. The value for CCUUGAGUACUUAUUGCGUTT against Chac1 was 0.934; that for GGACCAAGCCACCAAAACUTT against Vmn1r78 was -2.28 (active); that for CGGUCUUUAUUACAUAAUCTT against Ptpro was -0.757.

GGACUACCAGUUUUACAUCTT against Ssr1: the z-score was 1.25. The value for UUGUGACCAAUUUCUGAAUTT against Pgbd1 was -0.594. The value for CGAGAUGUCCCAGAAUCAUTT against Wdr75 was -2.26 (active); that for GGUUUUUGUUGUAAUAGGCTT against Olfr915 was -0.758. The value for GGCUGUGAAGAACUGGCAGTT against Rnaseh2a was 1.85; that for GGACAUUGAGUCAAAAAUCTT against Slc19a2 was -0.966. In the case of GGCAGGUUUAACUUUAAUGTT against Cacna1e, the z-score is 3.59 (active). The value for GGACAACCGAAGUUUUAAUTT against E130308A19Rik was 0.0435. In the case of GGAAUGGACAAAAUGAUUCTT against Cct4, the z-score is 1.53. The value for GGCCUAGCAAGGGAUUUUATT against Cep85 was -2.02 (active); that for GGUCCUCUGGUUCAACAUUTT against Olfr638 was -0.405. The value for GGAACUAAAUAUCCCUAUGTT against Polr3gl was -1.26; that for GGUUCAAUUCACAGAGCGCTT against Mrpl21 was 1.37; that for CCAAGUUCGUGACAAACAUTT against Trpv1 was -0.0275. The value for GGCCAUAGUCCUGUUCACCTT against Nr2f2 was 0.492; that for GGUGCUCUCAGGAAAGUUGTT against Olfr1157 was 0.82. Take GCCAAGAGCACAUCUGCUATT against Suco: the z-score is -1.65. As for GGUGGAGAAGCAGAUGCUUTT against Nek2, the z-score was 2.25 (active).

Turning to GGUCAAGUCAGUAACUGCATT against Olfr10, the z-score was 0.747. The value for GGUGGAUGUCUUCUUCAACTT against Gata2 was 0.697; that for CCAGCUUUGGGAAAUACCGTT against Sertad1 was -2.39 (active); that for GCAGUUGAAUAUCAGACUGTT against Obox5 was -0.973. The value for GCCAAUCGUAACUUGCUAATT against Arhgap19 was 0.865; that for GACGAUUCUCUGUUGGUGUTT against Hcrt was 0.577.

Take GGACAUGAUGAUGAUGAUGTT against Gldn: the z-score was -1.8. For “CCAGGUCGAACUUCUGUGCTT against Slc39a8”, the z-score is -0.82. For the sequence GGAUGUUAAAGCCAUAUACTT against Msh6, the z-score is -0.788. The value for “GCCUUACUACUACAACAACTT against Prpf40b” was 2.08 (active). The value for GCUGGAUGGAGGCAAAGCATT against C1ql1 was -1.38; that for GCGCAGAGAUUACCUUAAGTT against Gtf3a was -0.543. The value for GGAGAAGGAGCAGAUUAAATT against Krt8 was 2.07 (active); that for GCUGGCUUUGAUUUAUGGATT against Prkar1a was 5.06 (active). For GCACAUUUUAGCCUAAUGGTT against Tpm3, the z-score was -0.785. As for CCCAUACUAAAAUUGUUGATT against Adam29, the z-score is 0.253. As for GGCACAAACUAGAUGCAGATT against Ccdc68, the z-score is -0.669.

For the sequence GACGCAGAUGGUAUUUUUUTT against Orm2, the z-score is 1.24. The value for GGUUACCACACUAUGUUACTT against Tbc1d2b was 0.454. The value for GCUGGAACUUAGUGUUCAGTT against Kat6b was 1.45; that for GGAGAUACAUUGGUAGGUATT against Idua was -0.469; that for GCGGCUACUCAUAUAAGUCTT against Trappc8 was -0.5. Take GCAAAAGACCAUCUGAGUGTT against Adig: the z-score is 0.375. The value for CGUUGCUGUUGUGGUCUUGTT against Olfr1232 was -2.71 (active). Consider GGCUUUACGUGACAAAGAUTT against 4933430I17Rik, for which the z-score is 0.266.

Regarding GGCAGUGUGUUAGAUUCUUTT against Cts3, the z-score is 2.35 (active).

Values taken from PubChem BioAssay AID1508600 (Functional Genomics Laboratory (NCATS/FGL), 2020).
